Measurements: the supplement of paper PMC10849652
The full data set covers some 7,900 targets. This sample favours those with a hit. About 0.6% of all pairs of compound and target were hits.

How the values were obtained:
Experiment in all cases: log2 fold change, soluble protein after heating vs DMSO (PISA); higher = thermal stabilisation; K562 cells, 10 uM, 30 min; active = over 0.2 and 3.5 SD of the protein, either way, in both replicates (recomputed)
erlotinib = compound: C#Cc1cccc(Nc2ncnc3cc(OCCOC)c(OCCOC)cc23)c1 [erlotinib]
How it was run: (§1)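 Thermal stability values are relative to control samples and come from duplicates. They are expressed as log2 fold changes. For measurement, K562 cells (2×10^6 cells/mL) received 10 μM compound for 30 min, and aliquots were heated for 3 min over 48°C-58°C, pooled, and extracted at 4°C in PBS with 0.5% NP-40. Soluble protein, the supernatant after 21,000xg for 90 min, was quantified by TMTpro 16plex LC-MS/MS with equalised channel sums.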

[1] = compound: C/C(=N\NC(=O)C1=CC(=CC=C1)S(=O)(=O)N2CCOCC2)/C3=C(C=CC(=C3)Cl)O
How it was run: as §1

[2] = compound: C1=CC(=CC=C1C2=NC3=C(N2)C=C(C=C3)C(=O)N)OC4=CC=C(C=C4)Cl
How it was run: as §1

[3] = compound: C1=CC2=C(C=CC(=C2)/C=C\3/C(=O)NC(=NCC4=CC=CS4)S3)N=C1
How it was run: as §1

[4] = compound: C1=CC2=NC=CN=C2C=C1/C=C/3\C(=O)NC(=O)S3
How it was run: as §1

[5] = compound: C1=CC=C(C=C1)C2=NC(=C(N2)C3=CC=NC=C3)C4=CC(=C(C=C4)Cl)O
How it was run: as §1

[6] = compound: C1=CC=C2C(=C1)C3=NNC4=CC=CC(=C43)C2=O
How it was run: as §1

[7] = compound: C1CCN(C1)C(=O)NC2=CC=CC(=C2)NC3=NC=C(C(=N3)NCCC4=CN=CN4)Br
How it was run: as §1

[8] = compound: C1CN(CCC1(CC2=CC=C(C=C2)Cl)N)C3=NC=NC4=C3C=CN4
How it was run: as §1

ibrutinib = compound: C=CC(=O)N1CCC[C@@H](n2nc(-c3ccc(Oc4ccccc4)cc3)c3c(N)ncnc32)C1 [ibrutinib]
How it was run: as §1

[9] = compound: CC(=O)c1cnc2ccc(-c3cc(Cl)c(O)c(Cl)c3)nc2c1N[C@H]1CC[C@H](CN(C)C)CC1
How it was run: as §1

ralimetinib = compound: CC(C)(C)Cn1c(N)nc2ccc(-c3[nH]c(C(C)(C)C)nc3-c3ccc(F)cc3)nc21 [ralimetinib]
How it was run: as §1

[10] = compound: CC(C)C1=C2N=C(C=C(N2N=C1)NCC3=CC=CC=C3)NCCCCCCN
How it was run: as §1

[11] = compound: CC(C)C[C@@H](C=O)NC(=O)[C@H](CC(C)C)NC(=O)[C@H](CC(C)C)NC(=O)OCc1ccccc1
How it was run: as §1

[12] = compound: CC1=C(C(CC(=O)N1)C2=CC=C(C=C2)C(F)(F)F)C(=O)NC3=C(C=C4C(=C3)C=NN4)F
How it was run: as §1

[13] = compound: CC1=C(C2=C(C=C1)C(=O)C3=CC=CC=C3N2CCCN)C
How it was run: as §1

[14] = compound: C1=CC(=C(C=C1Cl)C2=NC3=NC=CN=C3C(=N2)NC4=CC=NC=C4)F
How it was run: as §1

IRAK-1-4 Inhibitor I = compound: C1COCCN1CCN2C3=CC=CC=C3N=C2NC(=O)C4=CC(=CC=C4)[N+](=O)[O-] [IRAK-1-4 Inhibitor I]
How it was run: as §1

[15] = compound: CC(C)(O)CC(=O)NCCn1ccc2ncnc(Nc3ccc(Oc4cccc(C(F)(F)F)c4)c(Cl)c3)c21
How it was run: as §1

pinometostat = compound: CC(C)N(C[C@H]1O[C@@H](n2cnc3c(N)ncnc32)[C@H](O)[C@@H]1O)[C@H]1C[C@@H](CCc2nc3cc(C(C)(C)C)ccc3[nH]2)C1 [pinometostat]
How it was run: as §1

Measured: log2 fold change

CCNDBP1 (UniProt O95273)
UniProt O95273, sequence (O95273 whole entry, looked up): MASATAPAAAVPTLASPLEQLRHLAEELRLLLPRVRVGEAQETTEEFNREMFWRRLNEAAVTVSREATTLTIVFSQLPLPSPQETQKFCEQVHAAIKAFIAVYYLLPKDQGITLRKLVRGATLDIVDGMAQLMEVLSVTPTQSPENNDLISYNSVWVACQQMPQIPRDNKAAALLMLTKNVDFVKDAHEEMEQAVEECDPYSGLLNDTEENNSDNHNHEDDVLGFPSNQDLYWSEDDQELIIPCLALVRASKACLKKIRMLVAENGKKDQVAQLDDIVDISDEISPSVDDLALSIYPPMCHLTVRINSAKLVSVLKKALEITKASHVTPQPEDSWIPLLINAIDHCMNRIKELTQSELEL
inactive: erlotinib 0.009 | [1] 0.191 | [2] 0.105 | [3] -0.011 | [4] 0.034 | [5] 0.076 | [6] -0.122 | [7] -0.086 | [8] -0.068 | ibrutinib -0.184 | [9] 0.071 | ralimetinib 0.168 | [10] -0.077 | [11] -0.027 | [12] 0.166 | [13] -0.166

CDK4 (UniProt P11802)
active: [9] 0.685
inactive: erlotinib 0.075 | [1] -0.244 | [14] -0.008 | [2] -0.086 | [3] 0.329 | [4] 0.11 | [5] -0.067 | [6] 0.032 | IRAK-1-4 Inhibitor I 0.001 | ibrutinib -0.004 | ralimetinib 0.054 | [15] -0.098 | [10] -0.333 | [11] 0.105 | pinometostat 0.081 | [12] -0.069

CAV2 (UniProt P51636)
UniProt P51636, sequence (P51636 whole entry, looked up): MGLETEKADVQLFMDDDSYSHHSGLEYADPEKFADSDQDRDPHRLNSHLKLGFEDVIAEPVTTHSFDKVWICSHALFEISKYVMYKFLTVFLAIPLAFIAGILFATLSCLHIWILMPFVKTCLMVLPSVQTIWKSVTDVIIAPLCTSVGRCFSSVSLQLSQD
inactive: erlotinib -0.01 | [1] -0.066 | [2] 0.076 | [3] -0.018 | [4] -0.559 | [6] 0.057 | [7] 0.025 | [8] -0.021 | IRAK-1-4 Inhibitor I -0.165 | ibrutinib 0.105 | [9] 0.025 | [10] -0.073 | pinometostat 0.178 | [12] 0.028 | [13] 0.005

CDK5 (UniProt Q00535)
UniProt Q00535, sequence (Q00535 whole entry, looked up): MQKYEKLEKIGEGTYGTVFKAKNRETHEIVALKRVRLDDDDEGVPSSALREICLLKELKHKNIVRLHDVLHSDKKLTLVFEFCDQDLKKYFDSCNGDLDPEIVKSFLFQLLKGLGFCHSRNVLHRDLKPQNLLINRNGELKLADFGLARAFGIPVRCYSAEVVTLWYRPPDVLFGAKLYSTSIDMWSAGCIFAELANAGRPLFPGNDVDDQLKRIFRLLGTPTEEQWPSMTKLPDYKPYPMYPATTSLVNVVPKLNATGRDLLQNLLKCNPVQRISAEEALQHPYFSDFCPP
inactive: erlotinib -0.02 | [1] -0.009 | [14] 0.041 | [2] -0.008 | [3] -0.014 | [4] 0.052 | [5] -0.02 | [7] 0.017 | [8] 0.038 | IRAK-1-4 Inhibitor I 0.008 | ibrutinib -0.009 | [9] 0.038 | ralimetinib 0.032 | [15] -0.07 | [10] -0.021 | [11] 0.043 | pinometostat 0.024 | [12] 0.038 | [13] 0.028

CORO2A (UniProt Q92828)
inactive: erlotinib -0.035 | [1] 0.064 | [2] -0.011 | [3] -0.001 | [4] 0.127 | [5] 0.138 | [6] -0.042 | [7] 0.034 | [8] 0.031 | ibrutinib -0.068 | [9] -0.022 | ralimetinib 0.019 | [10] -0.088 | [11] 0.21 | [12] 0.008 | [13] 0.01

CDC25B isoform 4 (UniProt P30305)
inactive: erlotinib -0.031 | [1] 0.117 | [14] 0.036 | [2] 0.044 | [3] -0.062 | [4] 0.131 | [5] -0.007 | [6] -0.047 | IRAK-1-4 Inhibitor I 0.068 | ibrutinib 0.037 | [9] -0.302 | ralimetinib 0.079 | [15] -0.049 | [10] 0.021 | [11] -0.02 | pinometostat 0.007 | [12] 0.155

CLN8 (UniProt Q9UBY8)
UniProt Q9UBY8, sequence (Q9UBY8 whole entry, looked up): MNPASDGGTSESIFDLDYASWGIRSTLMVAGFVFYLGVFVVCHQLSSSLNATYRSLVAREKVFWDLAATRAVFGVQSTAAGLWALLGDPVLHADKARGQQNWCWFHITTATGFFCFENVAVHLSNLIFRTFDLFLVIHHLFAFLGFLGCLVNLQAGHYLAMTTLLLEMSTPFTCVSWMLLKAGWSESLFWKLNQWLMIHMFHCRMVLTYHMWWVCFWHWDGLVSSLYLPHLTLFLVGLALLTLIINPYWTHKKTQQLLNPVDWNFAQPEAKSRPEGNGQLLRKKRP
inactive: erlotinib 0.012 | [1] 0.198 | [2] 0.01 | [3] 0.212 | [4] 0.099 | [5] -0.208 | [6] -0.06 | [7] 0.003 | [8] -0.171 | [9] -0.164 | ralimetinib 0.643 | [10] 0.017 | [11] 0.139 | [12] 0.043 | [13] 0.138

COG2 (UniProt Q14746)
UniProt Q14746, sequence (Q14746 whole entry, looked up): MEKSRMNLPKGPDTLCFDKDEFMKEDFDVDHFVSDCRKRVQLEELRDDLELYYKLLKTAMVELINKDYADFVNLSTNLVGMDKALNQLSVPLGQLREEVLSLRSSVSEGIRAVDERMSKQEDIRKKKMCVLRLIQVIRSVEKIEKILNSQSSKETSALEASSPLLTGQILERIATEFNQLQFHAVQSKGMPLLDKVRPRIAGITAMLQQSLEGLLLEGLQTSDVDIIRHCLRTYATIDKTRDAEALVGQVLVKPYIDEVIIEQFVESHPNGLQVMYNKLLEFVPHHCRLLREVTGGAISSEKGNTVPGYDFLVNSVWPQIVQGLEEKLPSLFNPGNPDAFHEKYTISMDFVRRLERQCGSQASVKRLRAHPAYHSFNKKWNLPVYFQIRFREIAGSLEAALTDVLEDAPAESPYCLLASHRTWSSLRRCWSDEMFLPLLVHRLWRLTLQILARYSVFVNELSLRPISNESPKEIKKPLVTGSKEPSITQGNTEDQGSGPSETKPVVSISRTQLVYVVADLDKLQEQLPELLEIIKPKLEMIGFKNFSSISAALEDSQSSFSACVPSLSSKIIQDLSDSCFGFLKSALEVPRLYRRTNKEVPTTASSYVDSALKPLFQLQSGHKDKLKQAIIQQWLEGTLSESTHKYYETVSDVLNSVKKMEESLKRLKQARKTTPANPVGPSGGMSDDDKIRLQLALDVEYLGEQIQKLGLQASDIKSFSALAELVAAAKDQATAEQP
inactive: erlotinib -0.082 | [1] -0.367 | [14] 0.012 | [2] -0.026 | [3] 0.478 | [5] -0.223 | [6] -0.137 | [7] 0.257 | [8] -0.065 | IRAK-1-4 Inhibitor I -0.232 | [9] -0.042 | ralimetinib 0.099 | [15] -0.317 | [10] -0.009 | [11] 0.18 | pinometostat -0.043 | [12] 0.132 | [13] -0.108

CLCN7 (UniProt P51798)
inactive: erlotinib 0.079 | [1] 0.047 | [14] 0.075 | [2] -0.008 | [3] 0.023 | [4] 0.063 | [5] 0.076 | [6] -0.05 | [7] 0.016 | [8] 0.001 | IRAK-1-4 Inhibitor I -0.01 | [9] -0.005 | ralimetinib -0.055 | [15] -0.08 | [11] 0 | pinometostat -0.051 | [12] 0.04 | [13] -0.092
active: [10] -0.91

CDCA2 (UniProt Q69YH5)
UniProt Q69YH5, sequence (Q69YH5 whole entry, looked up): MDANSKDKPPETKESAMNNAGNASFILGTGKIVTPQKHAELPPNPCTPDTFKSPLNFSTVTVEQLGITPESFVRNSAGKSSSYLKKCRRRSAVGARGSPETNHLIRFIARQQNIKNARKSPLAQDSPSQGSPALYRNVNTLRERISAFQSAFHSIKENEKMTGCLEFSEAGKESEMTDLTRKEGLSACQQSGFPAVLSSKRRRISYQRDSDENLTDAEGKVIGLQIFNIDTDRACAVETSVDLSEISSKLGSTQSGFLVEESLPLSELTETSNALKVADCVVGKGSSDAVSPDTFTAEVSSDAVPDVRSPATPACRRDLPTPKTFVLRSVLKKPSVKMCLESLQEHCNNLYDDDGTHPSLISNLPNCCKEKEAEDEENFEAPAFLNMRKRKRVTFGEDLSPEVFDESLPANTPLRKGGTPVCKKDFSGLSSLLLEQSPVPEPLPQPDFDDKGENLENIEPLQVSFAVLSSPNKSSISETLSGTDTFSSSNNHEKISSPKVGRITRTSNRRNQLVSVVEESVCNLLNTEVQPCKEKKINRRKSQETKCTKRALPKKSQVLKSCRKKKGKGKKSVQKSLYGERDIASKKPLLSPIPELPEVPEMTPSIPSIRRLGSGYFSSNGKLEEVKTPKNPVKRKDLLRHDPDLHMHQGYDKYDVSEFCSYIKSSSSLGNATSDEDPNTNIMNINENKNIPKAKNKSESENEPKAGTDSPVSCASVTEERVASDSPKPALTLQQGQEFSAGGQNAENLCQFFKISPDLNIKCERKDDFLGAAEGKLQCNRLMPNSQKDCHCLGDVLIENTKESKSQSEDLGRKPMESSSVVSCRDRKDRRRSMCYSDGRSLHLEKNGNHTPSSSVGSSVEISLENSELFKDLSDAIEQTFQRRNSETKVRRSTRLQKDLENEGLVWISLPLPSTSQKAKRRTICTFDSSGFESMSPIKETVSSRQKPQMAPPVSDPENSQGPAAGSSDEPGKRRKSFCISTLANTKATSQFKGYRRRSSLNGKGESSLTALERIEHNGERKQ
active: erlotinib 0.519
inactive: [1] -0.46 | [14] 0.043 | [2] -0.333 | [3] 0.048 | [5] -0.002 | [6] -0.033 | [7] -0.082 | [8] 0.256 | IRAK-1-4 Inhibitor I 0.023 | [9] 0.011 | ralimetinib 0.081 | [15] -0.138 | [10] -0.009 | [11] 0.188 | pinometostat -0.008 | [12] -0.018 | [13] -0.003

CDK19 (UniProt Q9BWU1)
UniProt Q9BWU1, sequence (Q9BWU1 whole entry, looked up): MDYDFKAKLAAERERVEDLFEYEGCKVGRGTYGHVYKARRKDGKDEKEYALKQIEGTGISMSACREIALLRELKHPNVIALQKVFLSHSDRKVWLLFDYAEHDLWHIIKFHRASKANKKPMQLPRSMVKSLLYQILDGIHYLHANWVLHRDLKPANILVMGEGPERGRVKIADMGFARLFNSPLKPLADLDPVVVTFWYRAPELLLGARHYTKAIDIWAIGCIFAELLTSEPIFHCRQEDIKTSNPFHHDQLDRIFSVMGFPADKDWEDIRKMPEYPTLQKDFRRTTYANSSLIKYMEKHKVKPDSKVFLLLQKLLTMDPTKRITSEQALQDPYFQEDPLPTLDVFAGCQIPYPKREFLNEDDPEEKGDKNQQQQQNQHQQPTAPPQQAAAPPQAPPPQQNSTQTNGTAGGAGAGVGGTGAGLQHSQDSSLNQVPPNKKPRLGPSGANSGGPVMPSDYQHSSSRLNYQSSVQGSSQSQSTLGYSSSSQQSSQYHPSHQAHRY
inactive: erlotinib -0.2 | [1] -0.116 | [14] 0.053 | [2] 0.268 | [3] 0.111 | [5] -0.167 | [6] 0.099 | [7] 0.003 | [8] 0.021 | ralimetinib -0.133 | [15] -0.02 | [10] 0.222 | [11] 0.074 | [12] -0.156 | [13] 0.119
active: [9] 0.541

CCDC167 (UniProt Q9P0B6)
UniProt Q9P0B6, sequence (Q9P0B6 whole entry, looked up): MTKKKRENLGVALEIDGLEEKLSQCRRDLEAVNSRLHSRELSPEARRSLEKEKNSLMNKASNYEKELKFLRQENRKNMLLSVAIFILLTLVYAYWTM
inactive: erlotinib 0.068 | [14] 0.008 | [2] -0.041 | [4] 0.054 | [5] 0.072 | [7] 0.054 | [8] 0.224 | IRAK-1-4 Inhibitor I -0.056 | ibrutinib 0.013 | ralimetinib -0.028 | [15] 0.163 | [10] -0.258 | [11] 0.061 | pinometostat 0.052 | [12] 0.034 | [13] 0.021

CCNT2 (UniProt O60583)
UniProt O60583, sequence (O60583 whole entry, looked up): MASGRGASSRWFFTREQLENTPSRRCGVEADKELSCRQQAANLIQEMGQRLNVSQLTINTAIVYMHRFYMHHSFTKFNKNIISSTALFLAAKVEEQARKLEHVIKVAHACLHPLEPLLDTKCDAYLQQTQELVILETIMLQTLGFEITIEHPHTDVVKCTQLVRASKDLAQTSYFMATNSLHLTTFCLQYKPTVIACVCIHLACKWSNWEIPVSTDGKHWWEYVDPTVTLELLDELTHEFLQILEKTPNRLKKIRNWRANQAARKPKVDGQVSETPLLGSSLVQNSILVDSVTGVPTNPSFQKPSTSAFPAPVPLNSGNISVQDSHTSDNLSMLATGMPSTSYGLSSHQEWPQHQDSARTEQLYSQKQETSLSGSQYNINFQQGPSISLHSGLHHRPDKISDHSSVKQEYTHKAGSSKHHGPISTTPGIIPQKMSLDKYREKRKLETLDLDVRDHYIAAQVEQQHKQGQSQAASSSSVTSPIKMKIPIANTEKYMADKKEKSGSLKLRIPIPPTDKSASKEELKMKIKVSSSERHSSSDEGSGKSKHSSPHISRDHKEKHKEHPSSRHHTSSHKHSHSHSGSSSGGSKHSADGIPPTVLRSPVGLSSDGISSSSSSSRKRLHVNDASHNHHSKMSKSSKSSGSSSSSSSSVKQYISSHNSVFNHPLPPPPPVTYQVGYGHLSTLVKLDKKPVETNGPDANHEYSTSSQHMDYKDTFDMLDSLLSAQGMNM
inactive: [1] 0 | [14] -0.105 | [3] -0.029 | [5] -0.025 | [6] -0.08 | [7] -0.176 | [8] -0.027 | ralimetinib 0.191 | [15] 0.059 | [11] 0.116 | [12] 0.011 | [13] -0.062
active: [9] -0.797

CASP10 isoform 4 (UniProt Q92851)
inactive: [1] 0.138 | [14] 0.026 | [3] 0.124 | [4] -0.046 | [5] 0.051 | [6] -0.04 | [7] -0.13 | [8] -0.21 | IRAK-1-4 Inhibitor I -0.132 | ibrutinib -0.083 | [9] 0.083 | ralimetinib 0.095 | [15] -0.13 | [11] -0.015 | pinometostat 0.047 | [12] 0.021 | [13] 0.262

CNRIP1 (UniProt Q96F85)
UniProt Q96F85, sequence (Q96F85 whole entry, looked up): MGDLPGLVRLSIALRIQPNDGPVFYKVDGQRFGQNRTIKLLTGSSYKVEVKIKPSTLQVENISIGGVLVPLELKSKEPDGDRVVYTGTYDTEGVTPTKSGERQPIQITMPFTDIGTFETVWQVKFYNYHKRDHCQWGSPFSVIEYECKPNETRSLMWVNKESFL
inactive: erlotinib -0.065 | [14] 0.045 | [2] 0.045 | [5] -0.115 | ralimetinib -0.051 | [15] -0.255 | [10] 0.034 | [11] 0.116 | [12] 0.165

CLPTM1L (UniProt G5E9Z2)
inactive: [1] 0.109 | [14] 0.492 | [3] -0.139 | [4] 0.284 | [6] 0.174 | [7] 0.145 | [8] 0.272 | [9] -0.03 | [15] -0.556 | [12] 0.106 | [13] -0.201

CCDC187, A0A1W2PQX5
inactive: [1] -0.124 | [14] -0.079 | [3] 0.169 | [5] -0.055 | [6] 0.013 | [9] -0.14 | ralimetinib -0.237 | [15] 0.201 | [11] 0.001 | [12] -0.11

CD68 (UniProt P34810)
active: [10] -0.535
inactive: erlotinib -0.13 | [2] 0.022 | [4] 0.094 | ibrutinib 0.057

CRMP1 isoform 2 (UniProt Q14194)
inactive: erlotinib -0.1 | [1] -0.273 | [2] 0.009 | [3] 0.101 | [4] -0.011 | [6] -0.037 | [7] 0.088 | [8] -0.014 | ibrutinib 0.038 | [9] -0.224 | [10] 0.124 | [12] 0.196 | [13] 0.181

CNN1 (UniProt P51911)
UniProt P51911, sequence (P51911 whole entry, looked up): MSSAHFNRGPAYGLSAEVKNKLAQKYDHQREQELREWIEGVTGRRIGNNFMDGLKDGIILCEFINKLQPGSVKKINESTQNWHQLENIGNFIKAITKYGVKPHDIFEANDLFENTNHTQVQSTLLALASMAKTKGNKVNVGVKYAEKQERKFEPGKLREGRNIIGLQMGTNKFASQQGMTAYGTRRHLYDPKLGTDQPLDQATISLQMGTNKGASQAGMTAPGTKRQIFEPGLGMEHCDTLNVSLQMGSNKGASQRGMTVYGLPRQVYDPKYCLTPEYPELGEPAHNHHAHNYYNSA
inactive: [1] 0.062 | [14] 0.055 | [3] 0.063 | [6] 0.041 | [7] -0.129 | [8] 0.118 | [9] -0.086 | [15] -0.071 | [12] 0.144 | [13] 0.145

CLINT1 (UniProt Q14677)
inactive: [1] -0.106 | [14] -0.12 | [3] -0.176 | [4] 0.035 | [6] 0.031 | [7] -0.097 | [8] -0.057 | [9] 0.059 | [15] 0.221 | pinometostat 0.058 | [12] 0.099 | [13] -0.114

C5orf30 (UniProt Q96GV9)
UniProt Q96GV9, sequence (Q96GV9 whole entry, looked up): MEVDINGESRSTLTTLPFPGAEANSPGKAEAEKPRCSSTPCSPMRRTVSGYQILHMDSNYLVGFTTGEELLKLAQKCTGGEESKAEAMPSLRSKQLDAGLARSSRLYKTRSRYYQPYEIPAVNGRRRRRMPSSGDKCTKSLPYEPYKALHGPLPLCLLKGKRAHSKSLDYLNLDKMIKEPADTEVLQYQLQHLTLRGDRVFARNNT
inactive: [1] 0.267 | [14] -0.056 | [3] 0.062 | [6] -0.347 | [7] 0.01 | [8] 0.128 | [15] 0.059 | [13] -0.284
active: [9] -0.917
